TEAD-YAP block – TEAD-YAP interaction inhibition; HEK-TIYL cells, TEAD-Gal4/YAP UAS-luciferase luminescence; 640,000 compounds, 1.4% hits; inhibition, % at 9.12 µM; AID 1259422; in the data active = inhibition above about 32%;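 also: 0% = median of test compound wells and 100% = reference inhibitor wells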
FBW7 act – activators of human E3 ligase FBW7; Q969H0; AlphaScreen FBW7–phospho-cyclin E peptide binding, activator screen; normalized activity (activation), % at 26.1 µM; 650,000 compounds, 0.13% hits; AID 1259310; in the data active = normalized activity above about 1.9%;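 also: purified mutant Fbw7 with reduced substrate affinity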
MITF inh – blocks human microphthalmia-associated transcription factor. inhibition, % at 2.6 µM. AlphaScreen MITF homodimerization, bead proximity signal. AID 1259374. 650,000 compounds, 0.91% hits; in the data active = inhibition above about 50%;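 also: 0% = vehicle wells with protein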
Target sequence (O75030 whole entry, looked up): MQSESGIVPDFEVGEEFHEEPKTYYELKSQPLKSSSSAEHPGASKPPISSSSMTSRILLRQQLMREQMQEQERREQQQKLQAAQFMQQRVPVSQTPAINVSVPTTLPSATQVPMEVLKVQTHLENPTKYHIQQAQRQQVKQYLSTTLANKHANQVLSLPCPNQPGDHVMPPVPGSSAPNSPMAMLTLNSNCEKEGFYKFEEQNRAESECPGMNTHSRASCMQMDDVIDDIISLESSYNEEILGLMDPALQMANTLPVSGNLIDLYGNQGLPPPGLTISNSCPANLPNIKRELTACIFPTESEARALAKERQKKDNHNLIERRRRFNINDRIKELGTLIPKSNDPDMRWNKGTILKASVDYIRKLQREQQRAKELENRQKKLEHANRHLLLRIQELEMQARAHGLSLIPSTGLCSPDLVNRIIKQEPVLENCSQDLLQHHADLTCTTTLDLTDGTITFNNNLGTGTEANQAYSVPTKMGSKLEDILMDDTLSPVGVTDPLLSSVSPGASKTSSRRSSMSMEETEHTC
GPR151 activ – activators of human GPR151. Q8TDV0. AID 1508602. PathHunter beta-arrestin GPR151 cells, luminescence. activation, % at 11.2 µM. 650,000 compounds, 1% hits; in the data active = activation above about 4.9%;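 also: 0% = median of compound wells and 100% = cells with positive control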
GPR151 confirm – human GPR151 activation, confirmation screen; AID 1508609; GPR151 PathHunter beta-arrestin cells, luminescence, 90 min; % of EA-reagent control over plate median; activation, % at 11.2 µM; shares compounds with GPR151 activ; 6,700 tested, under 10 active;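 active = mean percent activation across replicates above the confirmation screen cutoff of 4.91%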
GPR119 ag – counter-screen for GPR151 activators: effect on human GPR119. shares compounds with GPR151 activ. GPR119 PathHunter beta-arrestin cells, luminescence, 90 min; 0 = compound-well median, 100 = enzyme-acceptor control. activation, % at 11.2 µM. 6,700 compounds, 0.3% hits. AID 1508611;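 active = mean percent activation in the counterscreen above 29.09%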;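 also: counterscreen on off-target GPR119 to flag nonselective hits from the GPR151 activator screen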
* = called active by the depositor; ! = not confirmed by another sample. Sampled rows, rich in hits. Any-hit rate of the full collection: about 3.5%.

Results for CC(C)(C)c1cc(O)cc(C(C)(C)C)c1 ?
TEAD-YAP block: -9; FBW7 act: 0; MITF inh: 3; GPR151 activ: 0

What do the screens show for `c1ccc(C(c2ccccc2)c2noc(C3CCNCC3)n2)cc1`?
TEAD-YAP block: -5; FBW7 act: 0; MITF inh: 8; GPR151 activ: 6.9*; GPR151 confirm: -1; GPR119 ag: -5

How did COc1cc(C(N)=O)ccc1OCC(C)C do in these assays?
TEAD-YAP block: 0; FBW7 act: 0; MITF inh: -2; GPR151 activ: 0

Results for O=C(c1ccc2cncc(-c3cc4ccccc4o3)c2n1)N1CCOCC1 ?
TEAD-YAP block: 23; FBW7 act: -1; MITF inh: 18; GPR151 activ: 1

How did COc1ccccc1-c1cc(C(=O)NCc2cccs2)[nH]n1 do in these assays?
TEAD-YAP block: -17; FBW7 act: 0; MITF inh: 0; GPR151 activ: 1

What do the screens show for `Cn1c(=O)[nH]c(=O)c2c1nc(NCc1ccccc1)n2Cc1ccc(Cl)cc1`?
TEAD-YAP block: 0; FBW7 act: 0; MITF inh: 0; GPR151 activ: 6.7*; GPR151 confirm: 1; GPR119 ag: -3

How did Cc1ccc(CNC(=O)CCNS(=O)(=O)c2ccc3[nH]c(=O)ccc3c2)cc1 do in these assays?
TEAD-YAP block: -3; FBW7 act: 0; MITF inh: 2; GPR151 activ: 0

What do the screens show for `COc1ccc(NC(C)C(=O)N/N=C/c2ccccc2Cl)cc1` (stereo not given)?
TEAD-YAP block: 6; FBW7 act: 0; MITF inh: 17; GPR151 activ: 7.3*; GPR151 confirm: 0; GPR119 ag: -7

Results for O=C(c1ccccc1F)N1CCN(C2CC(=O)N(c3ccc(F)cc3)C2=O)CC1 (stereo not given) ?
TEAD-YAP block: -8; FBW7 act: 0; MITF inh: -7; GPR151 activ: 0

Results for OCCC1CCCCN1c1ccnc2c(-c3ccsc3)cnn12 (stereo not given) ?
TEAD-YAP block: -54; FBW7 act: 0; MITF inh: -9; GPR151 activ: 5.4*; GPR151 confirm: 0; GPR119 ag: 0

Results for O=C(Cn1ncc2ccccc21)NCc1cccc(Br)c1 ?
TEAD-YAP block: -42; FBW7 act: 0; MITF inh: -10; GPR151 activ: -1

How did O=C1CS/C(=N/S(=O)(=O)c2ccccc2)N1Cc1ccccc1 do in these assays?
TEAD-YAP block: 12; FBW7 act: 0; MITF inh: 5; GPR151 activ: -1

Results for CCOc1ccccc1N1CCN(Cc2cc(OC)c(O)c(OC)c2)CC1 ?
TEAD-YAP block: -2; FBW7 act: 0; MITF inh: 27; GPR151 activ: 1

What do the screens show for `CN(C)c1ccc2c3c(cccc13)C(=O)N(CCO)C2=O`?
TEAD-YAP block: -20; FBW7 act: 0; MITF inh: -4; GPR151 activ: -1

Results for CC(C)c1ccc(N(CC(=O)NCCSc2ccccc2)S(C)(=O)=O)cc1 ?
TEAD-YAP block: 3; FBW7 act: 1; MITF inh: 20; GPR151 activ: 21*; GPR151 confirm: -1; GPR119 ag: 0

How did Cc1ccc(S(=O)(=O)N(CC(O)Cn2nc(C)cc2C)c2cccc([N+](=O)[O-])c2)cc1 (stereo not given) do in these assays?
TEAD-YAP block: 10; FBW7 act: 0; MITF inh: 7; GPR151 activ: 5.8*; GPR151 confirm: 3; GPR119 ag: 4

How did Cc1occc1C(=O)N(C)C(Cc1ccccc1F)C1CCN(Cc2cnn(C)c2)CC1 (stereo not given) do in these assays?
TEAD-YAP block: -1; FBW7 act: 0; MITF inh: 16; GPR151 activ: 1

Results for O=C(NCc1nc2ccccc2[nH]1)c1cccc(-c2ccccc2)n1 ?
TEAD-YAP block: 8; FBW7 act: 0; MITF inh: -3; GPR151 activ: 7.1*; GPR151 confirm: 1; GPR119 ag: -3

What do the screens show for `O=C(NCCN1CCOCC1)c1cccc(-n2ncc3cc(Nc4ccccc4Cl)ccc32)n1`?
TEAD-YAP block: -2; FBW7 act: 0; MITF inh: 3; GPR151 activ: 4.9*; GPR151 confirm: 1; GPR119 ag: -7

Results for CCOc1cc(/C=c2/sc3nc4ccccc4n3c2=O)cc(I)c1O ?
TEAD-YAP block: 13; FBW7 act: 0; MITF inh: 3; GPR151 activ: 5.1*; GPR151 confirm: 1; GPR119 ag: 15

What do the screens show for `CCn1cc(Br)c(C(=O)Nc2cccc(F)c2)n1`?
TEAD-YAP block: -22; FBW7 act: 0; MITF inh: 7; GPR151 activ: -1

What do the screens show for `CCCNc1ncnc2nc(Nc3cnccn3)[nH]c12`?
TEAD-YAP block: 8; FBW7 act: 0; MITF inh: 10; GPR151 activ: 0

How did C=CCn1c(/N=C/c2ccc(OC)cc2)nc2ccccc21 do in these assays?
TEAD-YAP block: 5; FBW7 act: 0; MITF inh: 6; GPR151 activ: 5.0*; GPR151 confirm: 2; GPR119 ag: 12

How did CCOc1ccc(S(=O)(=O)Nc2cccc(-c3ccc4nncn4n3)c2)cc1 do in these assays?
TEAD-YAP block: 39*; FBW7 act: 0; MITF inh: 14; GPR151 activ: 9.8*; GPR151 confirm: 1; GPR119 ag: 11

What do the screens show for `O=C(NC(c1ccccc1Cl)c1ccc2cccnc2c1O)c1ccccc1` (stereo not given)?
TEAD-YAP block: 72*; FBW7 act: -1; MITF inh: -4; GPR151 activ: 7.5*; GPR151 confirm: 0; GPR119 ag: 1

What do the screens show for `CCOC(=O)N1CCN(c2c(NCCN3CCCC3)c(=O)c2=O)CC1`?
TEAD-YAP block: -6; FBW7 act: 0; MITF inh: 1; GPR151 activ: 5.5*; GPR151 confirm: 1; GPR119 ag: 10

What do the screens show for `Cc1cccc(NC(=O)c2c(NC(=O)c3cccs3)sc3c2CCCC3)c1`?
TEAD-YAP block: 4; FBW7 act: 0; MITF inh: -2; GPR151 activ: 1

What do the screens show for `CCOC(=O)C(C)N1C(=O)S/C(=C/c2cc(Cl)cc(OC)c2O)C1=O` (stereo not given)?
TEAD-YAP block: -5; FBW7 act: 0; MITF inh: -5; GPR151 activ: 6.7*; GPR151 confirm: 0; GPR119 ag: -5

How did Cc1ccc(OCC(=O)OCc2c(C)noc2C)cc1C do in these assays?
TEAD-YAP block: 7; FBW7 act: 0; MITF inh: -3; GPR151 activ: 8.0*; GPR151 confirm: 0; GPR119 ag: 4

What do the screens show for `COc1cccc(CN2CCN(C(=O)c3cc(Br)cs3)CC2)c1`?
TEAD-YAP block: -2; FBW7 act: 0; MITF inh: -2; GPR151 activ: 5.8*; GPR151 confirm: 1; GPR119 ag: 11

Assay outcomes (PubChem BioAssay)
